Data from PubChem BioAssay (NCI).
This is part of a sample that, as a whole, favours compounds with a hit. Of some 79,000 tested, about 15% had one in any assay. Active and inactive are the calls of the source. Rule as the data show it: active = growth inhibition above about 70%; inactive = the rest.

Tests used:
[1] = NCI Yeast Anticancer Drug Screen. Data for the rad52 strain (AID 147);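 also: 0% = growth of vehicle-treated control cultures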; conditions: S. cerevisiae rad52 mutant growth inhibition, stronger effect = higher value
Method in brief: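 The repair-mutant yeast strain was incubated with compounds, then growth was read and inhibition derived relative to vehicle.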

[2] = NCI Yeast Anticancer Drug Screen. Data for the wt1 strain (AID 149);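 also: 0% = growth of vehicle-treated wt1 cultures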; conditions: S. cerevisiae wt1 strain (SPY 50644) growth inhibition, stronger effect = higher value
Method in brief: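 Measured: growth of wt1 yeast under compound versus vehicle treatment, reported as inhibition.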

[3] = NCI Yeast Anticancer Drug Screen. Data for the mgt1 strain (AID 153); conditions: S. cerevisiae mgt1 mutant growth inhibition, stronger effect = higher value
Method in brief: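 Vehicle-normalized growth inhibition is determined in mgt1 yeast, a strain selected for a defined alteration in DNA repair or cell cycle control.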

[4] = NCI Yeast Anticancer Drug Screen. Data for the rad50 strain (AID 155);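 also: 0% = growth of vehicle-only cultures of the same strain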; conditions: S. cerevisiae rad50 strain growth inhibition, stronger effect = higher value
Method in brief: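 Growth of the mutant yeast was measured after compound exposure and referenced to vehicle-treated cultures.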

[5] = NCI Yeast Anticancer Drug Screen. Data for the mec2-1 strain (AID 157); conditions: S. cerevisiae mec2-1 strain, stronger effect = higher value
Method in brief: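 Mutant yeast (mec2-1) grown with compound; growth inhibition relative to vehicle control reported.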

[6] = NCI Yeast Anticancer Drug Screen. Data for the rad14 strain (AID 159);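 also: 0% = growth of vehicle-treated control cultures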; conditions: S. cerevisiae rad14 strain growth inhibition, stronger effect = higher value
Method in brief: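 Here, inhibition of yeast growth was measured after compound exposure, using a strain with a genetic defect in DNA damage repair and vehicle-treated cultures as the reference.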

[7] = NCI Yeast Anticancer Drug Screen. Data for the sgs1 mgt1 strain (AID 161);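 also: 0% = growth of cultures given vehicle only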; conditions: S. cerevisiae sgs1 mgt1 strain, stronger effect = higher value
Method in brief: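 Compounds are added to genetically altered yeast, and growth is compared with cultures given vehicle alone to give percent inhibition.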

[8] = NCI Yeast Anticancer Drug Screen. Data for the CLN2oe strain (AID 163);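 also: 0% = growth of vehicle-only control cultures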; conditions: S. cerevisiae CLN2oe strain, stronger effect = higher value
Method in brief: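 Compounds are applied to yeast harbouring a defined cell-cycle control change; reduced growth compared with vehicle-treated controls gives the value.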

[9] = NCI Yeast Anticancer Drug Screen. Data for the cln2 rad14 strain (AID 165);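 also: 0% = growth equal to vehicle treated cultures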; conditions: S. cerevisiae cln2 rad14 strain, stronger effect = higher value
Method in brief: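 Readout is yeast growth inhibition versus vehicle-treated controls, using a strain with cln2 and rad14 alterations exposed to compound.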

[10] = NCI Yeast Anticancer Drug Screen. Data for the bub3 strain (AID 167); conditions: S. cerevisiae bub3 mutant strain, stronger effect = higher value
Method in brief: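 Whole-cell yeast assay. The mutant strain was incubated with compounds, and growth inhibition was determined by comparison with vehicle-treated cells.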

[11] = NCI Yeast Anticancer Drug Screen. Data for the wt2 strain (AID 169);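 also: 0% = growth of vehicle-treated yeast cultures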; conditions: S. cerevisiae wt2 strain growth inhibition, stronger effect = higher value
Method in brief: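 Against vehicle-treated controls, the growth of yeast exposed to each compound was compared, and the inhibition was recorded.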

[12] = NCI Yeast Anticancer Drug Screen. Data for the mlh1 strain (AID 171);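 also: 0% = growth of vehicle-treated control cultures of the same strain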; conditions: S. cerevisiae mlh1 strain growth inhibition, stronger effect = higher value
Method in brief: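 Measured: yeast growth. Reference: vehicle-treated controls. Organism: strain with a defined alteration affecting DNA damage repair or cell cycle control, treated with compound.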

[13] = NCI Yeast Anticancer Drug Screen. Data for the sgs1 strain (AID 173);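 also: 0% = growth of vehicle-only control cultures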; conditions: S. cerevisiae sgs1 mutant, stronger effect = higher value
Method in brief: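 Each compound was added to cultures of the altered yeast strain. Growth was recorded, and inhibition was derived by comparison with vehicle controls.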

[14] = NCI Yeast Anticancer Drug Screen. Data for the mlh1 rad18 strain (AID 175); conditions: S. cerevisiae mlh1 rad18 strain growth inhibition, stronger effect = higher value
Method in brief: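 Genetically defined yeast (DNA repair-deficient) exposed to compounds; growth inhibition determined relative to vehicle.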

[15] = NCI Yeast Anticancer Drug Screen. Data for the rad18 strain (AID 177); conditions: S. cerevisiae rad18 mutant growth inhibition, stronger effect = higher value
Method in brief: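 Vehicle-treated cultures served as the baseline for scoring compound-induced growth inhibition in DNA-repair-mutant yeast.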

[16] = NCI Yeast Anticancer Drug Screen. Data for the rad50EPP+ strain (AID 151);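 also: 0% = growth of vehicle-treated control cultures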; conditions: S. cerevisiae rad50 mutant strain, stronger effect = higher value
Method in brief: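 Vehicle-normalised growth inhibition; rad50EPP+ yeast strain, altered in DNA damage repair, compound-treated.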

[17] = at 5.0 µM (retest, dose inferred, filed as 0.5)
[18] = at 50.0 µM (retest, dose inferred, filed as 5.0)

Measured: growth inhibition

COc1cc(C2SCC(=O)N2c2ccc(-c3ccc(-n4c(-c5ccccc5)nc5ccccc5c4=O)cc3)cc2)cc(OC)c1OC (stereo unspecified)
active: [10]; [18] 73% | [10]; at 50.0 µM 71.7%
inactive: [1]; at 1.2 µM -3% | [1]; at 3.7 µM -1% | [1]; at 11.0 µM 1% | [1]; at 33.0 µM 1% | [1]; at 100.0 µM -5% | [2]; at 1.2 µM 0% | [2]; at 3.7 µM 0% | [2]; at 11.0 µM 0% | [2]; at 33.0 µM -2% | [2]; at 100.0 µM -8% | [3]; at 1.2 µM -1% | [3]; at 3.7 µM 0% | [3]; at 11.0 µM -2% | [3]; at 33.0 µM -3% | [3]; at 100.0 µM -7% | [4]; at 1.2 µM -2% | [4]; at 3.7 µM 2% | [4]; [17] -1% | [4]; at 11.0 µM 1% | [4]; at 33.0 µM 3% | [4]; [18] 13% | [4]; at 50.0 µM 25.9% | [4]; at 100.0 µM 1% | [5]; at 1.2 µM 0% | [5]; at 3.7 µM 0% | [5]; [17] 2% | [5]; at 11.0 µM 2% | [5]; at 33.0 µM 4% | [5]; [18] 3% | [5]; at 50.0 µM 19.6% | [5]; at 100.0 µM -2% | [6]; at 1.2 µM 0% | [6]; at 3.7 µM 0% | [6]; at 11.0 µM 4% | [6]; at 33.0 µM 6% | [6]; at 100.0 µM 4% | [7]; [17] 8% | [7]; [18] 7% | [7]; at 50.0 µM 21.6% | [8]; at 1.2 µM 5% | [8]; at 3.7 µM 7% | [8]; at 11.0 µM 9% | [8]; at 33.0 µM 10% | [8]; at 100.0 µM -2% | [9]; [17] 32% | [9]; [18] 13% | [9]; at 50.0 µM 52.4% | [10]; at 1.2 µM -1% | [10]; at 3.7 µM 4% | [10]; [17] 6% | [10]; at 11.0 µM 17% | [10]; at 33.0 µM 27% | [10]; at 100.0 µM 41% | [11]; at 1.2 µM -1% | [11]; at 3.7 µM -2% | [11]; at 11.0 µM -2% | [11]; at 33.0 µM -3% | [11]; at 100.0 µM -8% | [12]; at 1.2 µM -1% | [12]; at 3.7 µM 0% | [12]; at 11.0 µM 1% | [12]; at 33.0 µM -1% | [12]; at 100.0 µM -3% | [13]; at 1.2 µM -3% | [13]; at 3.7 µM -1% | [13]; at 11.0 µM 2% | [13]; at 33.0 µM -1% | [13]; at 100.0 µM -7% | [14]; [17] 6% | [14]; [18] 37% | [14]; at 50.0 µM 19.4% | [15]; at 1.2 µM -3% | [15]; at 3.7 µM 0% | [15]; at 11.0 µM 0% | [15]; at 33.0 µM 3% | [15]; at 100.0 µM 1%

COc1ccccc1/C=C1\Sc2scc(-c3cccc([N+](=O)[O-])c3)[n+]2C1=O
active: [1]; at 3.7 µM 80% | [1]; at 11.0 µM 98% | [1]; at 33.0 µM 97% | [1]; at 100.0 µM 93% | [2]; at 3.7 µM 91% | [2]; at 11.0 µM 99% | [2]; at 33.0 µM 98% | [2]; at 100.0 µM 94% | [3]; at 3.7 µM 98% | [3]; at 11.0 µM 99% | [3]; at 33.0 µM 94% | [3]; at 100.0 µM 91% | [4]; at 3.7 µM 93% | [4]; at 11.0 µM 98% | [4]; at 33.0 µM 92% | [4]; [18] 96% | [4]; at 50.0 µM 85.7% | [4]; at 100.0 µM 91% | [5]; at 3.7 µM 98% | [5]; at 11.0 µM 99% | [5]; at 33.0 µM 96% | [5]; [18] 96% | [5]; at 50.0 µM 89.1% | [5]; at 100.0 µM 90% | [6]; at 3.7 µM 90% | [6]; at 11.0 µM 99% | [6]; at 33.0 µM 97% | [6]; at 100.0 µM 94% | [7]; [18] 98% | [7]; at 50.0 µM 89.3% | [8]; at 3.7 µM 82% | [8]; at 11.0 µM 99% | [8]; at 33.0 µM 97% | [8]; at 100.0 µM 95% | [9]; [18] 96% | [9]; at 50.0 µM 87.6% | [10]; at 1.2 µM 70% | [10]; at 3.7 µM 96% | [10]; [17] 92% | [10]; at 11.0 µM 99% | [10]; at 33.0 µM 95% | [10]; [18] 95% | [10]; at 50.0 µM 83.8% | [10]; at 100.0 µM 84% | [11]; at 11.0 µM 98% | [11]; at 33.0 µM 98% | [11]; at 100.0 µM 95% | [12]; at 3.7 µM 89% | [12]; at 11.0 µM 99% | [12]; at 33.0 µM 97% | [12]; at 100.0 µM 90% | [13]; at 3.7 µM 89% | [13]; at 11.0 µM 99% | [13]; at 33.0 µM 97% | [13]; at 100.0 µM 90% | [14]; [18] 96% | [14]; at 50.0 µM 89.2% | [15]; at 3.7 µM 82% | [15]; at 11.0 µM 98% | [15]; at 33.0 µM 96% | [15]; at 100.0 µM 93%
inactive: [1]; at 1.2 µM 31% | [2]; at 1.2 µM 33% | [3]; at 1.2 µM 63% | [4]; at 1.2 µM 47% | [4]; [17] 12% | [5]; at 1.2 µM 67% | [5]; [17] 16% | [6]; at 1.2 µM 28% | [7]; [17] 46% | [8]; at 1.2 µM 46% | [9]; [17] 15% | [11]; at 1.2 µM 18% | [11]; at 3.7 µM 59% | [12]; at 1.2 µM 34% | [13]; at 1.2 µM 34% | [14]; [17] 13% | [15]; at 1.2 µM 14%

CCC(=O)OCCn1c2nc(=O)[nH]c(=O)c-2nc2cc(C)c(C)cc21
inactive: [1]; at 1.2 µM -10% | [1]; at 3.7 µM -12% | [1]; at 11.0 µM -5% | [1]; at 33.0 µM 0% | [1]; at 100.0 µM 0% | [16]; at 1.2 µM -1% | [16]; at 3.7 µM -13% | [16]; at 11.0 µM 24% | [3]; at 1.2 µM -1% | [3]; at 3.7 µM -8% | [3]; at 11.0 µM 3% | [4]; at 1.2 µM -57% | [4]; at 3.7 µM -17% | [4]; [17] 3% | [4]; at 11.0 µM -9% | [4]; at 33.0 µM 15% | [4]; [18] 10% | [4]; at 50.0 µM 33.3% | [4]; at 100.0 µM 44% | [5]; at 1.2 µM -2% | [5]; at 3.7 µM -3% | [5]; [17] 3% | [5]; at 11.0 µM -2% | [5]; at 33.0 µM -4% | [5]; [18] 14% | [5]; at 50.0 µM 42.9%
active: [16]; at 33.0 µM 73% | [16]; at 100.0 µM 88% | [3]; at 33.0 µM 75% | [3]; at 100.0 µM 88%
